In PubChem BioAssay AID1159580 (chemical genetic matrix, 2015):
The whole screen tested about 5,500 compounds, of which about 2,000 (36%) were called active. Not shown: some 18% with an inconclusive outcome. Rule as the data show it: active = normalized growth mostly below about 0.91 (no sharp cut-off); inconclusive = no clear call, values can overlap the other calls; inactive = mostly above about 0.92. The list shows a part of the results.

Experiment: chemical genetic growth profiling, strain panel (AID 1159580);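 also: tested at 20 µM; growth read once vehicle control cultures reached saturation at 30 °C; 1 = growth at the plate median or of vehicle wells; lower values mean less growth of the strain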
Details: growth OD

Measured: normalized growth

CCC(=O)Nc1cc(OC)cc(OC)c1
inactive: S. cerevisiae deletion strains, locus YAL013W, strain DEP1, stronger effect = lower value 1 | S. cerevisiae deletion strains, locus YBR229C, strain ROT2, stronger effect = lower value 1.01 | S. cerevisiae deletion strains, locus YDL101C, strain DUN1, stronger effect = lower value 1.01 | S. cerevisiae deletion strains, locus YDL134C, strain PPH21, stronger effect = lower value 1 | S. cerevisiae deletion strains, locus YDR150W, strain NUM1, stronger effect = lower value 0.908 | S. cerevisiae deletion strains, locus YEL061C, strain CIN8, stronger effect = lower value 1 | S. cerevisiae deletion strains, locus YGR078C, strain PAC10, stronger effect = lower value 1.01 | S. cerevisiae deletion strains, locus YHR030C, strain SLT2, stronger effect = lower value 1.01 | S. cerevisiae deletion strains, locus YHR087W, strain rtc3, stronger effect = lower value 1 | S. cerevisiae deletion strains, locus YJR043C, strain POL32, stronger effect = lower value 0.963 | S. cerevisiae deletion strains, locus YJR075W, strain HOC1, stronger effect = lower value 0.98 | S. cerevisiae deletion strains, locus YLR039C, strain RIC1, stronger effect = lower value 1.04 | S. cerevisiae deletion strains, locus YLR058C, strain SHM2 (second series), stronger effect = lower value 1.01 | S. cerevisiae deletion strains, locus YLR085C, strain ARP6, stronger effect = lower value 0.973 | S. cerevisiae deletion strains, locus YLR262C, strain YPT6, stronger effect = lower value 1.02 | S. cerevisiae deletion strains, locus YML094W, strain GIM5, stronger effect = lower value 1.03 | S. cerevisiae deletion strains, locus YMR219W, strain ESC1, stronger effect = lower value 0.999 | S. cerevisiae deletion strains, locus YMR263W, strain SAP30, stronger effect = lower value 0.987 | S. cerevisiae deletion strains, locus YNL153C, strain GIM3, stronger effect = lower value 0.997 | S. cerevisiae deletion strains, locus YNL298W, strain CLA4 (second series), stronger effect = lower value 1.01 | S. cerevisiae deletion strains, locus YNL322C, strain KRE1, stronger effect = lower value 1.01 | S. cerevisiae deletion strains, locus YNR030W, strain Alg12, stronger effect = lower value 1.01 | S. cerevisiae deletion strains, locus YOL006C, strain TOP1, stronger effect = lower value 0.998 | S. cerevisiae deletion strains, locus YPL055C, strain LGE1, stronger effect = lower value 1.13 | S. cerevisiae deletion strains, locus YPL241C, strain CIN2, stronger effect = lower value 1.03 | S. cerevisiae deletion strains, locus YPR135W, strain CTF4, stronger effect = lower value 1.06 | S. cerevisiae strains, strain wild type, stronger effect = lower value 1.02
